Pf growth 96h: P. falciparum growth inhibition at 96 hours | 320,000 compounds, 6.9% hits | Potency, µM (series often up to 28.7 µM), without a hit: at the highest dose activity change, negative = inhibition, actives largely listed as inhibitors | AID 504834 | P. falciparum luciferase reporter growth, 96 h; also: potency is read from the fitted curve at half-maximal effect; % is scaled to controls: 0 for no effect and ±100 for the full control effect
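P. falciparum expressing integrated firefly luciferase, in erythrocytes at 2% hematocrit, 0.05% parasitemia, incubated with compounds 96 h at 37 C, 5% CO2. Growth inhibition read as loss of luminescence; two-generation exposure targets delayed-death apicoplast inhibitors.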
LASV entry inh: Lassa virus entry inhibition; Lassa virus pseudotype entry inhibition, cell reporter; Potency, µM (highest dose often 37.9 µM), for the others: at the highest dose activity change, negative = inhibition, most hits filed as inhibitors; 300,000 compounds, 1.2% hits; AID 540256; calls by dose curve; tested in HEK293 cells; also: potency is read from the fitted curve at half-maximal effect; % is scaled to controls: 0 for no effect and ±100 for the full control effect; nearly all actives have a fitted effect of over 50% in size
Pf growth 48h: inhibits P. falciparum growth in the first generation, 48 h; P. falciparum luciferase growth in erythrocytes, 48 h; Potency, µM (doses to about 28.7 µM), for inactives: at the top dose activity change, negative = inhibition, most hits filed as inhibitors; AID 504832; 310,000 compounds, 5.9% hits; also: potency is read from the fitted curve at half-maximal effect; % is scaled to controls: 0 for no effect and ±100 for the full control effect
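Erythrocytes infected with P. falciparum carrying an integrated firefly luciferase reporter (2% hematocrit, 0.1% parasitemia final) were exposed to compounds in RPMI 1640 with 0.5% Albumax at 37 C, 5% CO2. Growth inhibition was scored as reduced luminescence.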
HCV inhibitor: HCV inhibition. Huh7.5.1 HCVcc-Cre infection, luciferase reporter, 44 h. Potency, µM (highest dose often 41.8 µM), for inactives: top-dose activity change, negative = inhibition, most hits filed as inhibitors. 340,000 compounds, 3.4% hits. AID 651820; also: potency is read from the fitted curve at half-maximal effect; % is scaled to controls: 0 for no effect and ±100 for the full control effect
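Compounds are dispensed onto cells plated 4 h earlier at 1,000 per well, with HCVcc-Cre virus (about 0.5 moi) added next. Following 44 h of culture, luminescent signal is measured for 15 sec after 15 min with substrate at room temperature.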
Marburg entry inh: blocks Marburg virus binding to or entry into cells | Marburg virus pseudotyped entry inhibition, cell reporter | Potency, µM (doses to about 37.8 µM), for inactives: at the highest dose activity change, negative = inhibition, usual class: inhibitors | 300,000 compounds, 1.8% hits | AID 540276; calls by dose curve; tested in HEK293 cells; also: potency is read from the fitted curve at half-maximal effect; % is scaled to controls: 0 for no effect and ±100 for the full control effect
HCMV inh: inhibitors of human cytomegalovirus | HFF cells, HCMV-luciferase reporter, 72 h; stronger effect = lower value | activity change, negative = inhibition, % at 57.5 µM | 410,000 compounds, 4.5% hits; in the data active = activity change below about -60%; inconclusive = no clear call, values can overlap the other calls; inactive = above about -39%; also: % is scaled to controls: 0 for no effect and ±100 for the full control effect
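HFF cells seeded 16 h at 37C, treated with compounds, infected with luciferase-reporter HCMV at MOI 1 PFU/cell; luciferase read at 72 h post infection, normalized to buffer-only and Salinomycin controls.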
HCV confirm: HCV inhibition, cherry-pick confirmation; shares compounds with HCV inhibitor; HCVcc-Cre infectious virus cell assay, luciferase, inhibition; Potency, µM (doses to about 41.8 µM), inactives show top-dose activity, negative = inhibition, hits mostly inhibitors; 640 compounds, 78% hits; AID 720575; also: potency is read from the fitted curve at half-maximal effect; nearly all actives have a fitted effect of over 80% in size
HCV host tox: host cell cytotoxicity counter-screen for HCV inhibitors. shares compounds with HCV inhibitor. HCV host cell line cytotoxicity counterscreen. Potency, µM (series often up to 41.8 µM), without a hit: top-dose activity change, negative = cytotoxicity, actives largely listed as inhibitors. 640 compounds, 22% hits;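 also: potency is read from the fitted curve at half-maximal effect; 44 h compound exposure; % is scaled to controls: 0 for no effect and ±100 for the full control effect; nearly all actives have a fitted effect of over 55% in size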
Active calls of the source: *; ? = inconclusive; nt = no result given; [ ] = dose if it differs, or a comment. Shown are actives, neighbours in structure and some others; about 14% of the full set was active somewhere. Unless noted, calls follow the shape of the dose curve; as a rule, active = well fitted curve in the direction sought with a large enough effect; inconclusive = small, poorly fitted or top-dose-only effect, or another doubt; inactive = no such curve, though single readings can be large; an effect the other way counts as inactive or inconclusive.

SMILES	Pf growth 96h	LASV entry inh	Pf growth 48h	HCV inhibitor	Marburg entry inh	HCMV inh	HCV confirm	HCV host tox
NC(=O)c1ccc(SCC(=O)OCC(=O)NCc2cccs2)c([N+](=O)[O-])c1	9.9%	nt	-27.8%	4.2%	nt	-19.9	nt	nt
COCCCn1c(SCc2ccccc2)nc2cc(OC)c(OC)cc2c1=N	?	?	13.1µM*	?	-0.9%	41.9	14.1µM*	58.4%
Cc1ccc2c(c1)CCCN2N=O	41.5%	?	7.7%	31.9%	?	?	nt	nt
COc1ccc(CCn2c(SCC(=O)Nc3cc(C)on3)nc3ccsc3c2=O)cc1OC	nt	-43.1%	8.28µM*	?	?	-11.8	?	25.0%
CC1=C(C(=O)Nc2ccc(C)cc2C)C(c2sccc2C)n2ncnc2N1 (stereo not given)	nt	1.5%[46.1 µM]	nt	nt	nt	7.9	nt	nt
COC(=O)C[C@]1(C(=O)OC)CN(C#N)N(c2ccc(Cl)cc2)C12c1ccccc1-c1ccccc12	3.7µM*	3.16µM*	3.7µM*	5.62µM*	?	-101.9*	3.15µM*	7.91µM*
OC(c1cc(-c2ccc(C(F)(F)F)cc2)nc(C(F)(F)F)c1)C1CCCCN1 (stereo not given)	0.0083µM*	nt	0.104µM*	5.01µM*	nt	-101.7*	14.1µM*	?
COc1cc(-c2nc(-c3ccc4c(c3)-c3ccccc3S4(=O)=O)c(-c3ccccc3)[nH]2)cc(OC)c1OC	2.4%	?	1.85µM*	2µM*	-29.0%	-20.5	1.99µM*	?
CCc1cccc(C)c1NC(=O)CSc1nnc(N)s1	nt	-17.2%[46.1 µM]	nt	nt	nt	-16.3	nt	nt
O=C1c2ccccc2[C@@H]2C[C@@H](O)[C@H](Nc3ccccc3-c3ccccc3)CCN12	nt	nt	nt	-12.0%	nt	-26.7	nt	nt
c1cnc2c(c1)ccc1cccnc12	3.29µM*	3.66µM*	5.86µM*	8.91µM*	5.8µM*	-98.9*	7.05µM*	-64.7%
CC(C)[C@@H]1CC[C@@H](C)C[C@@H]1P(=O)(c1ccccc1)c1ccccc1	nt	7.5%	nt	nt	-29.8%	nt	nt	nt
COc1cc(Cl)c(C)cc1NC(=O)CSc1cc(Cl)ccc1Cl	?	?	-6.8%	?	-15.0%	92.3	11.2µM*	-28.3%
Cc1oc2ccc(O)c(CN3CCN(C)CC3)c2c1C(=O)Nc1cccc(C(F)(F)F)c1	nt	?	nt	nt	-24.5%[46.1 µM]	?	nt	nt
COc1ccc(-n2ccnc2)cc1	-2.6%	nt	20.6%	16.6%	nt	-15.3	nt	nt
O=C(Nc1ccc(/C=C/c2nc3ccccc3o2)cc1)c1c(F)cccc1F	-36.0%	?	-65.7%	5.62µM*	?	8.2	4.45µM*	-31.7%
c1ccc(-c2cc3c(Nc4ccc5c(c4)OCCO5)nccc3[nH]2)cc1	nt	nt	nt	nt	nt	0.4	nt	nt
CCc1nc2c(OCc3c(C)noc3C)cccn2c1N(C=O)Cc1ccc(OC)cc1	nt	nt	nt	nt	nt	2.9	nt	nt
Cc1csc2nc(CCNS(=O)(=O)c3ccccc3)cn12	nt	11.8%[46.1 µM]	nt	nt	nt	30.5	nt	nt
CNC(=O)NC(=O)C(C)OC(=O)c1c2c(nc3ccccc13)/C(=C/c1cccs1)CC2 (stereo not given)	32.7%	?	35.1%	2.82µM*	?	-10.6	1.77µM*	17.7µM*
Cc1cccc(CN2C(=O)N/C(=C/c3cc(C)n(-c4cc(C)ccn4)c3C)C2=O)c1	nt	11.2µM*	11.7µM*	1.78µM*	?	nt	15.8µM*	7.6%
c1ccc(-c2nn(-c3ccccc3)[n+](-c3ccccc3)n2)cc1	nt	-26.0%	nt	3.16µM*	?	-95.0*	25µM*	?
COC(=O)CNC(=O)c1cn(CC(C)C)c(=O)c2cc(OC)c(OC)cc12	179.2%	3.2%	0.0%	12.8%	9.9%	-0.8	nt	nt
CCN1/C(=C/c2ccc3cc(C)cc(C)c3[n+]2CC)Sc2cc(C)ccc21	2.4%	nt	11.7µM*	7.08µM*	nt	-100.3*	7.91µM*	7.91µM*
CCCC[C@@H]1CN2[C@H](c3ccc(Br)cc3)[C@H](C)CC[C@H]2C(=O)O1	nt	nt	nt	nt	3.6%[14.2 µM]	nt	nt	nt
SMILES	Pf growth 96h	LASV entry inh	Pf growth 48h	HCV inhibitor	Marburg entry inh	HCMV inh	HCV confirm	HCV host tox
O=C(OCCOc1cccc(Cl)c1)c1cc(S(=O)(=O)N2CCCCC2)ccc1N1CCOCC1	13.1µM*	?	?	?	?	-88.2*	3.53µM*	6.28µM*
CCN(C[C@H]1N[C@@](Cc2ccccc2)(C(=O)OC)[C@H]2C(=O)N(C)C(=O)[C@@H]12)C(C)=O	nt	nt	nt	47.6%[8.37 µM]	nt	-10.0	nt	nt
C[n+]1ccccc1/C=N/O	?	2.6%	-4.4%	14.8%	2.4%	-6.7	nt	nt
CCCCOc1ccc(NC(=O)CSc2ccc(C(=O)O)cn2)cc1	nt	-1.2%[46.1 µM]	nt	nt	?	4.5	nt	nt
COC(=O)c1sc(NC(=O)c2cccc([N+](=O)[O-])c2)c(C(N)=O)c1C	-8.0%	?	22.6%	?	?	-17.7	nt	nt
CCOc1ccc2c(C)nc(NC3=NC(C)(C)C=C(C)N3)nc2c1	11.7µM*	-17.8%	10.4µM*	5.01µM*	?	97.4	7.05µM*	?
CNc1nc2cc([N+](=O)[O-])c([N+](=O)[O-])cc2nc1NC	-21.8%	-28.1%	?	?	7.94µM*	-85.8*	19.9µM*	?
CCn1c(=O)cc(OCC(=O)N2CCN(c3ccccc3OC)CC2)c2ccccc21	nt	?	nt	nt	4.0%[46.1 µM]	4.5	nt	nt
CC(=O)NCCNc1nc2c(-c3ccc(C)cc3)nnn2c2ccccc12	nt	11.2%[46.1 µM]	nt	nt	12.9%[46.1 µM]	52.6	nt	nt
CCC(=O)Nc1cc2[nH]c(=O)cc(C)c2cc1C	?	nt	8.4%	9.5%	nt	-17.8	nt	nt
Cc1ccc(Cn2c(C)c(CNC3CCCCC3)c(C(=O)O)c2C)cc1	nt	?	nt	nt	3.1%[46.1 µM]	-4.7	nt	nt
Cc1c(C(=O)Nc2cccc([N+](=O)[O-])c2)csc1-c1ccccc1	-41.4%	?	112.1%	7.08µM*	?	-75.3*	11.2µM*	?
COc1ncnc2c1sc1nc(-c3ccccc3)c3c(c12)CCCC3	?	nt	?	13.1%	nt	?	nt	nt
FCCCOc1ccc(-c2nccc(-c3ccc(F)cc3)n2)cc1	72.3%	4.2%	2.1%	?	-0.4%[46.1 µM]	1.1	?	14.9%
CC(=O)Nc1cc(C(=O)NCc2ccccc2Cl)ccc1Sc1ccc(F)cc1	nt	29.4%[46.1 µM]	nt	nt	nt	-18.5	nt	nt

Screens deposited in PubChem BioAssay by National Center for Advancing Translational Sciences (NCATS).
